From PubChem BioAssay AID425 (Sanford-Burnham Center for Chemical Genomics, 2006) come the findings set out here.

“And” between values parts separate entries of the source, which are not always exact repeats. Equal values may be shown once. In all, about 110,000 compounds went through this assay and about 190 (0.17%) were called active. Rule as the data show it: active = inhibition above about 50%; inactive = the rest. The list comes from a sample in which actives are over-represented; it also holds similar structures and randomly drawn compounds. Entries with a potency or affinity are not part of this list. A structure can be active in one record and inactive in another.

The target of this assay is Dual specificity protein phosphatase 6 (Rattus norvegicus) (UniProt Q64346). Put plainly: MKP-3 phosphatase inhibitors, primary screen, biochemical, rat enzyme, in vitro (AID 425).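 Also: plate controls were vehicle for no effect and reference inhibitor for full effect.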 The settings on record: recombinant MKP-3 phosphatase activity, fluorescence; at 20 µM; stronger effect = higher value.
Chain of Dual specificity protein phosphatase 6 (Rattus norvegicus) (Q64346 whole entry, looked up): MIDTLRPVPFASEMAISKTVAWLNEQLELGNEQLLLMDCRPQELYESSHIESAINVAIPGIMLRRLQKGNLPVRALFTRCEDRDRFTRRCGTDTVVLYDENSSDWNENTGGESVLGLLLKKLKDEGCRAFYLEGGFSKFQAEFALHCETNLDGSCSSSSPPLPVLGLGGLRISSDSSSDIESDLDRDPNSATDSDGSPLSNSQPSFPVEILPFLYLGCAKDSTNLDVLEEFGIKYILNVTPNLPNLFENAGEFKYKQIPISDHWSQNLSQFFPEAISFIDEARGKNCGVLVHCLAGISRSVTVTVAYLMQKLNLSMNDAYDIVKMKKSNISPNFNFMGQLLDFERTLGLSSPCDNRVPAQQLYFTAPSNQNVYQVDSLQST
By inhibition is commonly meant the change of the read-out against control, counted positive when it falls. With `COc1ccc(C2NC(=S)NC(C)=C2C(=O)Nc2ccccc2)c(OC)c1` (stereo unspecified), the inhibition was 1.7% (inactive).
With `CCc1ccc(O)c(N=Cc2cc(Br)cc(Br)c2O)c1`, the inhibition is 1.5% (inactive).
As for `CCOc1cc(C(=O)Nc2ccc(OCc3ccccc3)cc2)cc(OCC)c1OCC`, the figure is 7% (inactive).
The value for `Cc1c(C#N)c2nc3ccccc3n2c(=O)/c1=C/c1sc2ccccc2c1O` was 4.2% (inactive).
The value for `CCNc1ccc2noc3c2c1C(=O)c1ccccc1-3` was 4.2% (inactive).
In the case of `N#Cc1c(N)sc2c1CCN(Cc1ccccc1)C2`, the inhibition is 14.1% (inactive).
As for `CCOc1cc(-c2noc(CCC(=O)Nc3cccnc3)n2)ccc1OC`, the figure is -11.2% (inactive); as for `Cc1cc(N2C(=O)NC(=O)/C(=C\c3ccc([N+](=O)[O-])o3)C2=O)ccc1Br`, 65.5% (active).
For the compound `O=[N+]([O-])c1ccc(C2Nc3c(I)cccc3C3C=CCC32)cc1` (stereo unspecified), the inhibition was 4.4% (inactive).
As for `COc1ccc(/C=C2\NC(=O)c3ccccc3C2=O)cc1`, the figure is 121% (active); as for `O=C1/C(=C/c2cccc3ccccc23)SC(=S)N1Cc1ccco1`, 1.1% (inactive); as for `O=C1c2ccccc2-c2onc3c(Cl)cc(Sc4ccccc4)c1c23`, 3.9% (inactive).
`O=C(O)c1cccc(N2C(=O)c3ccc(Br)cc3C2=O)c1`: the inhibition was 0.9% (inactive).
In the case of `COC(CNS(=O)(=O)c1ccc(Cl)cc1)c1ccccc1` (stereo unspecified), the inhibition is -0.6% (inactive).
The value for `COc1ccc(/C=C2/NC(=O)/C(=C/c3ccc(OC)cc3)C2=O)cc1` was 4.5% (inactive); that for `Cc1ccc(-c2nc(NC(=O)CSc3nnc(C)s3)ns2)cc1` was 6.1% (inactive).
The value for `Cc1cc(=O)n2[nH]c(C)c(-c3ccc(Cl)cc3)c2n1` was -8.5% (inactive); that for `O=S(=O)(NCCOCCNS(=O)(=O)c1ccccc1)c1ccccc1` was -1.6% (inactive).
The value for `COc1ccc(C2=NN(CN3C(=O)C(=O)c4ccccc43)C(c3ccccc3)C2)cc1` (stereo unspecified) was 1.1% (inactive); that for `CC(=O)c1ccc(NC(=O)c2ccc3c(c2)OCCO3)cc1` was -4.6% (inactive).
Turning to `Cc1ccc(C(=O)Nc2ccc(N3CCOCC3)c(Cl)c2)cc1C`, the inhibition is 5.9% (inactive).
As for `Cc1ccc(OCC(=O)N(Cc2ccc(N(C)C)cc2)C2CCS(=O)(=O)C2)cc1` (stereo unspecified), the figure is -8.2% (inactive); as for `CCOc1ccc2nc(Nc3nc(C)c(C)c(=O)[nH]3)nc(C)c2c1`, 1.2% (inactive).
The value for `O=C1N/C(=N\N=C\c2cccc([N+](=O)[O-])c2)SC1Cc1cccc(Cl)c1Cl` (stereo unspecified) was -3% (inactive); that for `COc1ccc(S(=O)(=O)Nc2cccc([N+](=O)[O-])c2C)cc1` was -0.4% (inactive).
The value for `CCOc1ccccc1NC(=O)C1C2C=CC(O2)C1C(=O)O` (stereo unspecified) was -14.3% (inactive); that for `O=C(Cn1c(O)c(N=NC(=O)C(=O)Nc2ccc([N+](=O)[O-])cc2)c2ccccc21)Nc1ccccc1` was -0.4% (inactive).
In the case of `CCOc1ccc(NC(=O)c2cccc(F)c2)cc1`, the inhibition is 4.1% (inactive).
As for `CCN(CC)CC(=O)Nc1c(Br)ccc2c1OCO2`, the figure is -11.8% (inactive); as for `Cc1ccc(C)n1-c1ccc(C(=O)O)c(O)c1`, 101% (active); as for `CCc1ccc(-n2c(C)cc(/C=N/NC(=O)c3cccnc3)c2C)cc1`, 6.1% (inactive).
The value for `Cc1ccc(NC(=O)C(=O)N/N=C/c2cccs2)cc1` was 0.5% (inactive); that for `CC1=C(C(=O)Nc2cccc(C)c2)C(c2cc(Br)ccc2O)NC(=O)N1` (stereo unspecified) was -0.3% (inactive); that for `O=C1NC(=S)N/C1=C\c1ccc(-c2cc([N+](=O)[O-])ccc2Br)o1` was 50% (active).
The value for `CC(=O)N(C)C1=C(Cl)C(=O)c2ccccc2C1=O` was 54.9% (active); that for `O=C(CCNS(=O)(=O)c1ccccc1[N+](=O)[O-])Nc1ccc(I)cc1` was 2% (inactive).
Turning to `O=C(NC(Nc1ccc([N+](=O)[O-])cc1)C(Cl)(Cl)Cl)c1cccc(I)c1` (stereo unspecified), the inhibition was 1.1% (inactive).
Regarding `Cc1cccc(N2CCN(C(=O)c3ccc(Cl)c(Cl)c3)CC2)c1C`, the inhibition is 3.8% (inactive).
As for `Cc1ccc(S(=O)(=O)Nc2cc(C)c(O)c(Sc3ncn[nH]3)c2)cc1`, the figure is 4.4% (inactive).
The value for `Cc1[nH]n2c(=O)cc(C(C)C)nc2c1-c1ccccc1` was -5.8% (inactive).
As to `NC(=S)n1[nH]c(-c2ccccc2)c(N=Nc2ccc(C(=O)O)cc2)c1=O`, the inhibition was -0.5% (inactive).
As for `CN=C(Nc1ccc(F)cc1)SC1CC(=O)N(c2ccccc2F)C1=O` (stereo unspecified), the figure is 1.3% (inactive); as for `O=C(Nc1ccc(NC(=O)c2ccc(-c3ccc(Br)cc3)o2)cc1)c1ccco1`, -1.3% (inactive); as for `CCc1c(C)c2ccc(OCC(C)=O)c(C)c2oc1=O`, 5.8% (inactive).
As for `Cc1ccc(NC(=O)COc2ccc(Br)cc2)c(C)c1`, the figure is 2.7% (inactive).
The value for `Cc1cccc(C(C)C)c1NC(=O)c1cccnc1` was -7.7% (inactive); that for `CCC(=O)c1ccc(N2CCN(C(=O)c3ccc(F)c(F)c3)CC2)c(F)c1` was 2% (inactive); that for `O=C1/C(=C/c2cc3c(cc2[N+](=O)[O-])OCO3)Sc2ccccc21` was -0.9% (inactive).
Consider `COc1ccc(/C=C/C(=O)NCC(C)NC(=O)/C=C/c2ccc(OC)c(OC)c2)cc1OC` (stereo unspecified), for which the inhibition was 1.7% (inactive).
Turning to `Cc1ccc(S(=O)(=O)NC(C)(C)CN2CCN(CC(C)(C)NS(=O)(=O)c3ccc(C)cc3)CC2)cc1`, the inhibition is -0.5% (inactive).
As for `O=C(/C=C/c1ccco1)Nc1ccc(Cl)c(Cl)c1`, the inhibition was 10.7% (inactive).
The value for `Oc1ccccc1/C=N/Nc1cc(N2CCOCC2)nc(N2CCOCC2)n1` was 5.6% (inactive); that for `O=C1NC(=O)C(=Cc2ccc(-c3cccc(Br)c3)o2)C(=O)N1` was 52.6% (active).
The value for `O=C(NN1C(=O)/C(=C/c2cc3c(cc2[N+](=O)[O-])OCO3)SC1=S)c1ccccc1Cl` was 8.9% (inactive); that for `COc1ccc(NC(=O)/C(=C\c2ccco2)NC(=O)c2ccco2)cc1` was 4.4% (inactive).
The value for `Cc1c(Cl)cccc1NC(=O)C(=O)NCc1ccc2c(c1)OCO2` was 0.1% (inactive).
Turning to `COc1ccc2noc3c2c1C(=O)c1ccccc1-3`, the inhibition is 102% (active) and -3.3% (inactive).
The value for `COC(=O)N(C)c1nc2ccccc2s1` was -5% (inactive); that for `C=CCN1C(=O)/C(=C\c2cc3c(cc2[N+](=O)[O-])OCO3)SC1=S` was 124% (active); that for `CCOCCOC(=O)c1ccc(NC(=O)/C=C/c2ccc(OC)c(Br)c2)cc1` was 2.5% (inactive).
As for `Cc1c(CCC(=O)O)c(=O)oc2cc(O)ccc12`, the figure is 2.4% (inactive).
